Experiment: basal S. cerevisiae growth modulation, no modifier, primary screen, OD600, strain BY4716, 24 h, basal condition (AID 1173)
Details: OD600, 24 h, higher = more signal, called active from +8 up or from −8 down

z-score, inactive:
COCCOC(=O)N1C(=O)[C@@]2(c3cc(C#CCNC(N)=O)ccc31)[C@H](C(=O)N1CCc3cc(OC)c(OC)cc3C1)[C@H]1C(=O)O[C@H](c3ccccc3)[C@H](c3ccccc3)N1[C@@H]2c1ccc(OCCO)cc1 2.28
CCOC(=O)C1=CC[C@@H](c2ccccc2)N(S(=O)(=O)c2ccc(C)cc2)[C@H]1C(=O)OCC 1.45
O=C(CS)NCCCCCCNC(=O)[C@@H]1C[C@@H]2C(=O)N3CCC[C@H]3C(=O)N2[C@@H]1c1ccc(O)cc1 0.784
CCOC(=O)C1=CCC(c2ccc([N+](=O)[O-])cc2)N(S(=O)(=O)c2ccc(C)cc2)C1 (configuration not stated) 2.15
COCCOC(=O)N1C(=O)[C@@]2(c3cc(C#CCNC(N)=O)ccc31)[C@H](c1ccc(O)cc1)N1[C@H](c3ccccc3)[C@H](c3ccccc3)OC(=O)[C@H]1[C@@H]2C(=O)Nc1nc2ccccc2s1 -2.16
O=c1cccc(CCc2ccccc2)o1 -3.45
O=C1N(CCS(=O)(=O)c2ccccc2)Cc2ccccc2[C@H]2OC(c3ccc(OCCCO)cc3)=N[C@@]12CCS(=O)(=O)c1ccccc1 1.83
CN(C)C(=O)[C@@]1(CCC(=O)OC(C)(C)C)N=C(c2ccc(OCCCO)cc2)O[C@H]1c1ccccc1 -0.757
O=C1C2C=CC(C(O)c3ccc(-c4ccccc4)s3)N(n3cnnc3)C2C(=O)N1Cc1ccccc1 (configuration not stated) 1.07
CC(C)C(O)C1C=CC2C(=O)N(c3ccccc3)C(=O)C2N1Nc1ccc(C#N)cc1 (configuration not stated) -2.14
COC(=O)c1ccc(C(O)C2C=CC3C(=O)N(C)C(=O)C3N2NC(=O)OC(C)(C)C)o1 (configuration not stated) 0.483
CCOC(=O)C1=C[C@@H](CC)N(S(=O)(=O)c2ccc(C)cc2)[C@H]1c1ccccc1 1.21
COC(=O)[C@@]1(Cc2ccccc2)[C@H]2c3cc(C(=O)N(C)C)n(Cc4c(-c5ccccc5)noc4C)c3C[C@H]2CN1C(=O)c1ccccc1 1.56
COCCOC(=O)N1C(=O)[C@@]2(c3cc(C#CCNC(N)=O)ccc31)[C@H](c1ccccc1OCCO)N1[C@H](c3ccccc3)[C@H](c3ccccc3)OC(=O)[C@H]1[C@@H]2C(N)=O 1.91
CC(C)N1C(=O)[C@@]2(c3ccc([N+](=O)[O-])cc3)CC(=O)N(CC34CC5CC(CC(C5)C3)C4)[C@@H]2c2ccc(CO)cc21 0.601
CC(=O)NCCCC[C@@H]1NC(=O)[C@@H]2C[C@H](C(=O)NCCCCN(C)C)[C@H](c3ccc(O)cc3)N2C1=O -0.397
Cc1ccccc1C(O)C1C=CC2C(=O)N(C)C(=O)C2N1N1CCCCC1 (configuration not stated) 0.492
CCOC(=O)C[C@H]1[C@H](OC(=O)c2ccc(C(=O)c3ccccc3)cc2)[C@@H](NC(=O)C2CCCCC2)c2cc(OCCCO)ccc2N1C(=O)c1ccccc1 -0.153
COc1ccc([Si](C)(C)[C@@H]2[C@@H](CC(=O)N3CCC[C@H]3CO)O[C@]3(C(=O)N(C)c4c(Br)cc(C)cc43)[C@H]2C)cc1 -1.62
COC(=O)[C@@]1(Cc2ccc(F)cc2)[C@H]2c3cc(C(=O)N4CCCC4)n(Cc4cccc5ccccc45)c3C[C@H]2CN1C(=O)c1ccccc1 1.28
C=CC(COC(C)=O)NS(=O)(=O)c1ccc(Br)cc1 (configuration not stated) -2.68
CC(C)(C)OC(=O)CC[C@@]1(C(=O)O)N=C(c2ccc(OCCCO)cc2)O[C@@H]1c1ccccc1N=[N+]=[N-] 0.523
CCOC(=O)C1=CCC(c2ccc(C#N)cc2)N(S(=O)(=O)c2ccc(C)cc2)C1 (configuration not stated) 0.916
O=C1OCCC=C[C@H]2OC34C=CCN(Cc5ccccc5)C(=O)[C@H]3N(CCCO)C(=O)[C@@H]4C12 (some centres not stated) -0.625
O=C1OCC=C[C@H]2OC34C=CCN(c5ccc(Cl)cc5)C(=O)[C@H]3N(CCCCCCO)C(=O)[C@@H]4[C@@H]12 (some centres not stated) -0.69
COC(=O)C(CC#Cc1ccc2c(c1)[C@]1(C(=O)N2)[C@H](c2ccc(OCCO)cc2)N2[C@H](c3ccccc3)[C@H](c3ccccc3)OC(=O)[C@H]2[C@@H]1C(=O)NC[C@H](O)c1ccccc1)C(=O)OC 1.51
CCOC(=O)C1=CC[C@@H](c2ccccc2Cl)N(S(=O)(=O)c2ccc(C)cc2)C1 -1.65

From PubChem BioAssay
